Laboratory results published in the supplement of paper PMC3334620.
Over roughly 33,000 sequences, “E-score (-0.5 to 0.5)” has its median near -0.0034; the highest 2% begin near 0.25. The list comes from a sample in which the highest values are over-represented; it also holds similar and randomly drawn sequences.

The sequences below were run against T1, Yap3 (UniProt P38749) (assay: PBM E-score (8-mer binding enrichment) (E-score (-0.5 to 0.5)); higher = stronger / more preferred TF binding). Conditions: protein concentration: 100 nM; construct: GST-full length.
T1 sequence: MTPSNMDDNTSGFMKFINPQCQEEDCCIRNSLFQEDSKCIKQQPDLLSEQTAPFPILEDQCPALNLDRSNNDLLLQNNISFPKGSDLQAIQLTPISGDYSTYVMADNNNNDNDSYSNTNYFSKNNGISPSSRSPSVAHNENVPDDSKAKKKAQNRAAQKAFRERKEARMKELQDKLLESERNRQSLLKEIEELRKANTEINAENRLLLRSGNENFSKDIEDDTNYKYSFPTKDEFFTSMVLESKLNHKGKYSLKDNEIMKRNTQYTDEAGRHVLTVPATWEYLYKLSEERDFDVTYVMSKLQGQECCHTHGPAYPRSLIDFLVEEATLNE
Method in brief: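 Using PURExpress in vitro transcription/translation, GST-tagged yeast transcription factors were made in full-length or DNA-binding-domain form. These were applied at about 100-200 nM to double-stranded universal all-10-mer Agilent arrays, and bound protein was detected with fluorescent anti-GST. Scans were normalised with masliner before the Universal PBM Analysis Suite assigned E-scores to ungapped eight-base words pooled with their reverse complements.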

| Sequence | PBM E-score |
| --- | --- |
| CATAATGA | 0.118 |
| GAAATTAC | 0.265 |
| CCGGAAAA | 0.106 |
| ACGTAGTG | 0.0166 |
| AAAATGGG | -0.0559 |
| CTTATCAC | -0.0604 |
| AATAATTA | 0.316 |
| CCAGCACG | -0.128 |
| ACATTTAA | 0.221 |
| CAACATAG | 0.144 |
| ACAATTTA | 0.193 |
| GCACACGC | -0.0783 |
| ATATAAAA | 0.249 |
| ATTAATCG | 0.191 |
| AATTTTAA | 0.212 |
| CATGAGTA | 0.0202 |
| ATACGTAA | 0.266 |
| CGCTACTA | 0.264 |
| CCTCGCTC | 0.0543 |
| CATTACTA | 0.292 |
| ACCCATCT | 0.0208 |
| ATACATCA | 0.207 |
| AAATTTCA | 0.0121 |
| AGCTCTAG | -0.0862 |
| GGAAAGAA | 0.0609 |
| CACCTCTA | 0.158 |

| Sequence | PBM E-score |
| --- | --- |
| GGGCTCCA | -0.262 |
| GCGCGCGC | 0.29 |
| AAGTATCA | 0.052 |
| GGGGGACC | -0.358 |
| ATGAGAAA | 0.181 |
| AACATAAG | 0.308 |
| CAAATATC | 0.285 |
| CTAAAATA | 0.148 |
| GCAACCCA | -0.11 |
| CTTACGTA | 0.349 |
| AGGGAGTC | -0.235 |
| CATTACAA | 0.28 |
| AAATTAAA | 0.319 |
| CACATTGC | 0.0928 |
| CCTATAAC | -0.0793 |
| GCAAATAC | 0.0311 |
| ATAATACG | 0.292 |
| ATTGAAAT | 0.263 |
| AAAATAAC | 0.0743 |
| CGCAATAA | 0.191 |
| AGCACGTG | 0.127 |
| TAAAATAA | 0.0792 |
| AATAGTAC | 0.0612 |
| TAAAAACA | 0.246 |
| GCAAGTCC | -0.203 |
| CGGCTGTA | -0.147 |

| Sequence | PBM E-score |
| --- | --- |
| GCAGAGAC | -0.322 |
| CATAAGAG | -0.071 |
| ATTACACA | 0.255 |
| ATAAAAAA | 0.187 |
| AAAAACTA | 0.256 |
| ACATAATG | 0.211 |
| ATCATAAT | 0.293 |
| AGCTTGCG | -0.219 |
| ACTCACCA | -0.0571 |
| AATGGCTA | 0.169 |
| ACGATTAA | 0.0578 |
| CACATGTA | 0.109 |
| ATTTTTTG | 0.226 |
| CAAATCAA | 0.267 |
| ATAATCAG | 0.126 |
| GATTATTA | 0.198 |
| TATAATAA | 0.287 |
| GTGAGGCA | 0.0355 |
| GATTCACA | 0.00517 |
| AACGTAAA | 0.2 |
| ATAAATAC | 0.325 |
| ACTCTAAG | -0.0616 |
| GTAAATAA | 0.267 |
| TATATACA | 0.226 |
| GTTAATAA | 0.223 |
| CTGATCGA | -0.239 |

| Sequence | PBM E-score |
| --- | --- |
| CTGTACGA | 0.0353 |
| ACCTTCAG | -0.0617 |
| CCGCCACC | -0.155 |
| CTGCTCCA | -0.0981 |
| ATTAAAAA | 0.285 |
| AATGCATG | 0.188 |
| CTTTACGA | -0.0493 |
| ACCACAGT | 0.143 |
| AAATTTAT | 0.144 |
| AAATCCAT | 0.29 |
| AGCGAGAA | -0.0207 |
| CGGCAGAA | 0.124 |
| GTCAGCAC | -0.0445 |
| CGACCCCA | -0.16 |
| CTTATAAA | 0.187 |
| AACGGATT | 0.233 |
| GGCTACAC | -0.166 |
| GGATAACA | 0.116 |
| TATGTAAA | 0.262 |
| CCATAATA | 0.214 |
| ACTATTAA | 0.123 |
| GTTACGAA | 0.181 |
| GCTTTGTA | 0.259 |
| ACTTATGC | 0.0843 |
| GCAATCCA | 0.0882 |
